Laboratory results from ChEMBL document CHEMBL1961873, “Compounds: GSK PKIS; Assays: Nanosyn kinase panel” (2012).

Experiments:
[1] = molecular target: High affinity nerve growth factor receptor (Homo sapiens) (UniProt P04629); settings: at 1 µM;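 also: each value is the mean percent inhibition of TRKA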
[2] = molecular target: BDNF/NT-3 growth factors receptor (Homo sapiens) (UniProt Q16620); settings: at 0.1 µM
[3] = molecular target: BDNF/NT-3 growth factors receptor (Homo sapiens) (UniProt Q16620); settings: at 1 µM
[4] = molecular target: NT-3 growth factor receptor (Homo sapiens) (UniProt Q16288); settings: at 0.1 µM
[5] = molecular target: NT-3 growth factor receptor (Homo sapiens) (UniProt Q16288); settings: at 1 µM
[6] = molecular target: T1, Tyrosine-protein kinase TXK (Homo sapiens) (UniProt P42681); settings: at 0.1 µM
T1 sequence (whole entry): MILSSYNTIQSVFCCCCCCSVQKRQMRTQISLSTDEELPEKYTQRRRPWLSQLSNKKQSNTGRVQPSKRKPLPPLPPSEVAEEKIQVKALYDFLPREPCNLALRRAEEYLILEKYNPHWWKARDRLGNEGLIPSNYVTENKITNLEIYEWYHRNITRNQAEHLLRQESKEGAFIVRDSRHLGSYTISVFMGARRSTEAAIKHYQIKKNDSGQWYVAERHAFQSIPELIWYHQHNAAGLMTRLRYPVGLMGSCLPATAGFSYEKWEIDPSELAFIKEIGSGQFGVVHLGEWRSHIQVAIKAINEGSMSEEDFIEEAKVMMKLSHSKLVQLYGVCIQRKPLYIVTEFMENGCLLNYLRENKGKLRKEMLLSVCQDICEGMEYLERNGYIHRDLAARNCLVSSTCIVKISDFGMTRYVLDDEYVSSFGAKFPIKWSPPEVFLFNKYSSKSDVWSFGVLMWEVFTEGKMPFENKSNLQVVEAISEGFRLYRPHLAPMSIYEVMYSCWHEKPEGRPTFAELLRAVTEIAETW

[7] = molecular target: T1, Tyrosine-protein kinase TXK (Homo sapiens); settings: at 1 µM
[8] = molecular target: Non-receptor tyrosine-protein kinase TYK2 (Homo sapiens) (UniProt P29597); settings: at 0.1 µM;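 also: each value is a mean of the inhibition readings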
[9] = molecular target: T2, Dual specificity protein kinase TTK (Homo sapiens) (UniProt P33981); settings: at 1 µM;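 also: reported figures are mean TTK inhibition at 1 µM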
T2 sequence (whole entry): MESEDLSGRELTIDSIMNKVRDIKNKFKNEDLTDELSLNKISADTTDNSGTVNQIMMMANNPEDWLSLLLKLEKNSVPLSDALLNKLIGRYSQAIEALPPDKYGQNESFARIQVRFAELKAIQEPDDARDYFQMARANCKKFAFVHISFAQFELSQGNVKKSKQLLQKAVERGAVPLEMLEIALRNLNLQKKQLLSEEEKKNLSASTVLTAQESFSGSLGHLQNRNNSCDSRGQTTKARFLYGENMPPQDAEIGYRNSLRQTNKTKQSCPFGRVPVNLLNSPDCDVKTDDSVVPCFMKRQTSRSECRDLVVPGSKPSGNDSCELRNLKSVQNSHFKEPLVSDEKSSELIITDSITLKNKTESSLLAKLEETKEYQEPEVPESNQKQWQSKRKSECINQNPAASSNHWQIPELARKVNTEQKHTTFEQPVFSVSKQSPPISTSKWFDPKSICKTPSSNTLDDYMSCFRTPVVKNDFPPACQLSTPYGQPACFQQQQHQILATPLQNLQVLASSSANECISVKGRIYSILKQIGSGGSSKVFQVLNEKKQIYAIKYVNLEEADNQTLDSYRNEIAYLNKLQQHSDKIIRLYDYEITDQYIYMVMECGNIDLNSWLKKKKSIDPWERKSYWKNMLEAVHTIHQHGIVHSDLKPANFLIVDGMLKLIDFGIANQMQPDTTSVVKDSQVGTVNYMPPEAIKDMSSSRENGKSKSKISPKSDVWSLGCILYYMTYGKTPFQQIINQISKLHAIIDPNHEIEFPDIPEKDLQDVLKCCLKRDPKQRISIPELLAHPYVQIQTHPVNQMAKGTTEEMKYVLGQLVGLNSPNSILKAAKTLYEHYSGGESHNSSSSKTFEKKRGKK

[10] = molecular target: T3, Aurora kinase A (Homo sapiens) (UniProt O14965); settings: at 0.1 µM
T3 sequence (whole entry): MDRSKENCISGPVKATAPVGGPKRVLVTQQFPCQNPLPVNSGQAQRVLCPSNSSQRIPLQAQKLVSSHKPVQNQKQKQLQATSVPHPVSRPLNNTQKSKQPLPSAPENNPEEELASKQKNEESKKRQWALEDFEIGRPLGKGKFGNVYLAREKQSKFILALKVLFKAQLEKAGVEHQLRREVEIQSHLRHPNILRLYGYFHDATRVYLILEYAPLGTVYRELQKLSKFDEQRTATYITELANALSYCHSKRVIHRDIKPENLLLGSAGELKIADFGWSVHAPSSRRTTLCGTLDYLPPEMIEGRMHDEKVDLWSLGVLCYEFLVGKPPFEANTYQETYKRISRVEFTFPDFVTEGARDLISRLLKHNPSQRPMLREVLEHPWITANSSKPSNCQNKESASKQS

[11] = molecular target: T3, Aurora kinase A (Homo sapiens); settings: at 1 µM
[12] = molecular target: Aurora kinase B (Homo sapiens) (UniProt Q96GD4); settings: at 0.1 µM
[13] = molecular target: Aurora kinase B (Homo sapiens) (UniProt Q96GD4); settings: at 1 µM
[14] = molecular target: T4, Aurora kinase C (Homo sapiens) (UniProt Q9UQB9); settings: at 0.1 µM
T4 sequence (whole entry): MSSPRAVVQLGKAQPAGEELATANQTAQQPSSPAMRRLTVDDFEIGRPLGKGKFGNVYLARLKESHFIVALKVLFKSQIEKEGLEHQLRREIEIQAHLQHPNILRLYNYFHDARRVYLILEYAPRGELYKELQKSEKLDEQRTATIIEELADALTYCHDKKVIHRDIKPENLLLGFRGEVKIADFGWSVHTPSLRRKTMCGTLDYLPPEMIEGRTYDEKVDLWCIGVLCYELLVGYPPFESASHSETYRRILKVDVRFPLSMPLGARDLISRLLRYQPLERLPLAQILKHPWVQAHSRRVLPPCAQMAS

[15] = molecular target: T4, Aurora kinase C (Homo sapiens); settings: at 1 µM
[16] = molecular target: Serine/threonine-protein kinase 10 (Homo sapiens) (UniProt O94804); settings: at 0.1 µM
[17] = molecular target: Serine/threonine-protein kinase 10 (Homo sapiens) (UniProt O94804); settings: at 1 µM
[18] = molecular target: T5, Mitogen-activated protein kinase kinase kinase kinase 2 (Homo sapiens) (UniProt Q12851); settings: at 0.1 µM
T5 sequence (whole entry): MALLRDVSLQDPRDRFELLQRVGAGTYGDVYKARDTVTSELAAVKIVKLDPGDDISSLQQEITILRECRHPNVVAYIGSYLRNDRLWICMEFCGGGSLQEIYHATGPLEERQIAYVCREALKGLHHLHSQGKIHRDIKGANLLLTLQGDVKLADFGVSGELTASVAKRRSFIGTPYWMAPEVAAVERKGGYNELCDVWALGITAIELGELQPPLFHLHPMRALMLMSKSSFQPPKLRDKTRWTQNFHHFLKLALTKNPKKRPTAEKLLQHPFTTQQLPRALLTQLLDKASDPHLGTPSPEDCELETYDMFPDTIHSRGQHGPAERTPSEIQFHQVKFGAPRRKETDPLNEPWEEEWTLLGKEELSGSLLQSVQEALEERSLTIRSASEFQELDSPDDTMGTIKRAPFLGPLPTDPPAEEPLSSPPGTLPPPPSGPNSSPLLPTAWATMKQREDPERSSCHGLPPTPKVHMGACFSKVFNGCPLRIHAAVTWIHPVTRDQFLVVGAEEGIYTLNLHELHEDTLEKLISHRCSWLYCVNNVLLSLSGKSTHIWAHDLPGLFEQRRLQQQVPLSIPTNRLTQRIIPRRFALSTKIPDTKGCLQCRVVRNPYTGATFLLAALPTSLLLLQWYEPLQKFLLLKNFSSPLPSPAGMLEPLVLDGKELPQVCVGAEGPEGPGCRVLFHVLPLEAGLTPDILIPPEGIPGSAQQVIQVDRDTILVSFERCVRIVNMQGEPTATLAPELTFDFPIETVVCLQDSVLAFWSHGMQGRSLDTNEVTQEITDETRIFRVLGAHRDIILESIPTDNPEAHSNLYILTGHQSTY

[19] = molecular target: T5, Mitogen-activated protein kinase kinase kinase kinase 2 (Homo sapiens); settings: at 1 µM
[20] = molecular target: Mitogen-activated protein kinase kinase kinase kinase 4 (Homo sapiens) (UniProt O95819); settings: at 0.1 µM
Chain of Mitogen-activated protein kinase kinase kinase kinase 4 (Homo sapiens) (O95819 2-1239 limits assumed): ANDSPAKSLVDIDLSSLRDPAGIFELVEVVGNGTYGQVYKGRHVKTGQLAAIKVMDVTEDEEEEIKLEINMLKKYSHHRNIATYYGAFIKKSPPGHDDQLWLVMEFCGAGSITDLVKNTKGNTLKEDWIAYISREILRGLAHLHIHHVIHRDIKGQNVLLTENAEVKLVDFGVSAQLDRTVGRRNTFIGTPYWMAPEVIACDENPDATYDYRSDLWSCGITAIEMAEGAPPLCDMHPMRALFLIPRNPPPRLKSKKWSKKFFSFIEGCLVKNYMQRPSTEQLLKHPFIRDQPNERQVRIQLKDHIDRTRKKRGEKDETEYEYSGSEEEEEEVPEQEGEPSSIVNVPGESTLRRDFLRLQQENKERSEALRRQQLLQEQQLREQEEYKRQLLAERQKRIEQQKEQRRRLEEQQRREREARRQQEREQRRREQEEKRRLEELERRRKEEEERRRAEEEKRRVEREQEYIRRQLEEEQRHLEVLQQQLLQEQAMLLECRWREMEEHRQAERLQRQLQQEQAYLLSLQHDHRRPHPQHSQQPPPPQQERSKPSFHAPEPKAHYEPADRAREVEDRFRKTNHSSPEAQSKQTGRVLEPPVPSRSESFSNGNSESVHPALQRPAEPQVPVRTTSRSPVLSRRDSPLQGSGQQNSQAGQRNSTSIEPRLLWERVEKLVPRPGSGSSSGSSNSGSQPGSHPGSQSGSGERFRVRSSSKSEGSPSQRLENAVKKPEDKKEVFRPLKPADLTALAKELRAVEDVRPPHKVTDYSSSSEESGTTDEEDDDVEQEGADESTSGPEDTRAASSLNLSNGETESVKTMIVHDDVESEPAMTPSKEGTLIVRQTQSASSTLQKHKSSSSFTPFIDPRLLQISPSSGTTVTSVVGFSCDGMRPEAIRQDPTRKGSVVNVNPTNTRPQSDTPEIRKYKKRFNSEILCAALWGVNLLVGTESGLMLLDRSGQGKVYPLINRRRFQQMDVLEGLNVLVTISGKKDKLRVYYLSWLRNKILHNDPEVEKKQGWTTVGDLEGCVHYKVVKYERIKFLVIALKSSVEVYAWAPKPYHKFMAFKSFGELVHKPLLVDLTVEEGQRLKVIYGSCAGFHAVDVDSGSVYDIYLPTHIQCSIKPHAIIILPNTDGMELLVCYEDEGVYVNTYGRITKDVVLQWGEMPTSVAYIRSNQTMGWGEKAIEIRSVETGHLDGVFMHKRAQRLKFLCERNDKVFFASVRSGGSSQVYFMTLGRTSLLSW

Chain of Non-receptor tyrosine-protein kinase TYK2 (Homo sapiens) (P29597 whole entry): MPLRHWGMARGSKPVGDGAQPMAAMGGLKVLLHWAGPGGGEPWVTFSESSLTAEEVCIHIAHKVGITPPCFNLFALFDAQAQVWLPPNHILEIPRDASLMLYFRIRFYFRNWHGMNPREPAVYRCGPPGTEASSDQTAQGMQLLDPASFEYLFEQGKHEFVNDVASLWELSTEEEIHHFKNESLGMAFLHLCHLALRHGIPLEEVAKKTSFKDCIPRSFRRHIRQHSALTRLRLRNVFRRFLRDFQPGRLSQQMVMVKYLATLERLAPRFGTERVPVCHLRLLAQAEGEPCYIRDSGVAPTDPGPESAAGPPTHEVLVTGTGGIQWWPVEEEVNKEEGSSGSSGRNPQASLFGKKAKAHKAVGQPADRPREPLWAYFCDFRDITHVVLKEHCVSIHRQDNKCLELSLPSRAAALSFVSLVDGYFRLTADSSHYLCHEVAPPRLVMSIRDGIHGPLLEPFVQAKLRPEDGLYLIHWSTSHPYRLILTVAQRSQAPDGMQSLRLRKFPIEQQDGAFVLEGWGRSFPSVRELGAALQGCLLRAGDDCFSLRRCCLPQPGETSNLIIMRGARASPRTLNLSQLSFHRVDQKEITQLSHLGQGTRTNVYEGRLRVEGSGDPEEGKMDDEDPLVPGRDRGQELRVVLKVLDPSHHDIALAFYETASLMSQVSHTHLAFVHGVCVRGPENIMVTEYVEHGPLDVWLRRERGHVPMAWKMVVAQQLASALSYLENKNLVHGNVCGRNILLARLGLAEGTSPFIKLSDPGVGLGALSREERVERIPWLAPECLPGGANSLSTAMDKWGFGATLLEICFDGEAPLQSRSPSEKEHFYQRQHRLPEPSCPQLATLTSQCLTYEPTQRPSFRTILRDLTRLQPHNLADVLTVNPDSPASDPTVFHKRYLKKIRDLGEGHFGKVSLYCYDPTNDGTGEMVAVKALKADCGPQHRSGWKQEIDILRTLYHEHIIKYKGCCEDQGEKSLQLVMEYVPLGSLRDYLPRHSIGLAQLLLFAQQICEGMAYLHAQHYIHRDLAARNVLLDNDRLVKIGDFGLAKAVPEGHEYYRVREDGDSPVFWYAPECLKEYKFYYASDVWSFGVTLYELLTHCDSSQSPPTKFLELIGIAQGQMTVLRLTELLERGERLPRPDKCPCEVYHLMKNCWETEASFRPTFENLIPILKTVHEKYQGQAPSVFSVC
Chain of BDNF/NT-3 growth factors receptor (Homo sapiens) (Q16620 32-822 limits assumed): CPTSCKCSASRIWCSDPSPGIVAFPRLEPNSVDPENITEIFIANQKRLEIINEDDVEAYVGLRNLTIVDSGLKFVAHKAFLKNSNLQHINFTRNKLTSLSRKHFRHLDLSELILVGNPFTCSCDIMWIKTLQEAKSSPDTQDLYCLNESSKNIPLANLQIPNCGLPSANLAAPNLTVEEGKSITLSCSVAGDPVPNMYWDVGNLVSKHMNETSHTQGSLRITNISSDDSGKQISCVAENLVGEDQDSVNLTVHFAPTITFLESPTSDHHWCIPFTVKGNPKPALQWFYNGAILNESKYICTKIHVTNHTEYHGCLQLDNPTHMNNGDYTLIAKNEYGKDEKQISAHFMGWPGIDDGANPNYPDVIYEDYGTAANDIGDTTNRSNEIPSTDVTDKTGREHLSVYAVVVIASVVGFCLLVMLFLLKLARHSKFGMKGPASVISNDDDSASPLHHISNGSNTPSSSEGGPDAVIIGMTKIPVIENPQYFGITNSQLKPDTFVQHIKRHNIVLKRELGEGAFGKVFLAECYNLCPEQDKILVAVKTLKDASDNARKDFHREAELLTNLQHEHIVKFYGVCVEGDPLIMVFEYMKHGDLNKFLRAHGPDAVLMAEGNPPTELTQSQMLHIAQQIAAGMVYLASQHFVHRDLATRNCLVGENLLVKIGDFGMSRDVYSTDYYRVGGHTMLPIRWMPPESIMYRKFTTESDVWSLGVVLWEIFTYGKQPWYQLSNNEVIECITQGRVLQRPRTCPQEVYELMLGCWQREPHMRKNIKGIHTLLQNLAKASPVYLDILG
Chain of High affinity nerve growth factor receptor (Homo sapiens) (P04629 33-796 limits assumed): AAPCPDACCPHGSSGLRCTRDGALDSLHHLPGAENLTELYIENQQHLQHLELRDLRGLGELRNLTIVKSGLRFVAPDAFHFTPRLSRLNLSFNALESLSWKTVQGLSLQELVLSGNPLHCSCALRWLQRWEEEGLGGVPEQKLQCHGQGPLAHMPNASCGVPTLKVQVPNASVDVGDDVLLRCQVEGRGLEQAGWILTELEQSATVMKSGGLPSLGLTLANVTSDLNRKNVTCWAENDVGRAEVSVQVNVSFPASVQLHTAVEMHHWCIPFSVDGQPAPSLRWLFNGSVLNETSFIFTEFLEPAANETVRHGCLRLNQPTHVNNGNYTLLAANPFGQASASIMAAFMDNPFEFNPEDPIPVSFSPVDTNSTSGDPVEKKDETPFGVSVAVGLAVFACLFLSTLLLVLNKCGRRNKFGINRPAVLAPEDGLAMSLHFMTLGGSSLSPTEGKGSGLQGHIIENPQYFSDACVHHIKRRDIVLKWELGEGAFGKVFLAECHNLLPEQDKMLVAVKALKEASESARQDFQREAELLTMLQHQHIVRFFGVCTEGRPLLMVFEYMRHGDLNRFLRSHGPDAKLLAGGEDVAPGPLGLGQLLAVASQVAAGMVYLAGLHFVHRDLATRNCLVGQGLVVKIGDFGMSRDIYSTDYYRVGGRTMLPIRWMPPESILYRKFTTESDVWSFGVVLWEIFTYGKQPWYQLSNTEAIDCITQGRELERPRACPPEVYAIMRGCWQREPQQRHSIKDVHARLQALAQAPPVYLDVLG
Chain of Serine/threonine-protein kinase 10 (Homo sapiens) (O94804 whole entry, looked up): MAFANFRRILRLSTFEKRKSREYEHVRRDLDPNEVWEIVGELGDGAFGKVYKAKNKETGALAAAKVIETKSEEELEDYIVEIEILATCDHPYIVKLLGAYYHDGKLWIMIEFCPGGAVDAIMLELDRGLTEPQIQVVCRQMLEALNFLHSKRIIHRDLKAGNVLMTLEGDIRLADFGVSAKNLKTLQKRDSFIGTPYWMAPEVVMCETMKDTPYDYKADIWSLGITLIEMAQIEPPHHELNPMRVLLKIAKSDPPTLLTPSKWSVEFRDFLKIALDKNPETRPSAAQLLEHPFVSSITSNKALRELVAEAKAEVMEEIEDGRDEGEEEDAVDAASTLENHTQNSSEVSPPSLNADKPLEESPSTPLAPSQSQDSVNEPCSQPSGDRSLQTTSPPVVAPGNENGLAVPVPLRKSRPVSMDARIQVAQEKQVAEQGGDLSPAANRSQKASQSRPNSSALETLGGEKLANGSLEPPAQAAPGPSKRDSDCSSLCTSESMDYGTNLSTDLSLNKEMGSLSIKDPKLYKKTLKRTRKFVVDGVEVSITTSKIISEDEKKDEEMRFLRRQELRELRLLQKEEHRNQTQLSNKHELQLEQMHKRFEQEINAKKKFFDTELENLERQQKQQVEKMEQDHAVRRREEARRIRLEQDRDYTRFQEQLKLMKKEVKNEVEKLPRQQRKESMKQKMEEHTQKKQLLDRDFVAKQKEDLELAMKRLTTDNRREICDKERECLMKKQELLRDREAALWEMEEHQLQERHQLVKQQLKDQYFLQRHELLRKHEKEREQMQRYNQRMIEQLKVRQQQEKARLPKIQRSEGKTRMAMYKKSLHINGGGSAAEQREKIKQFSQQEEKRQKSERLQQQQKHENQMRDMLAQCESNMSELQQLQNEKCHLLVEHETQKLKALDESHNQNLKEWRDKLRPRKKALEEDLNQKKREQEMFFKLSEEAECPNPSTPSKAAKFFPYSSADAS

Row | SMILES | inhibition [1] | inhibition [2] | inhibition [3] | inhibition [4] | inhibition [5] | inhibition [6] | inhibition [7] | inhibition [8] | inhibition [9] | inhibition [10] | inhibition [11] | inhibition [12] | inhibition [13] | inhibition [14] | inhibition [15] | inhibition [16] | inhibition [17] | inhibition [18] | inhibition [19] | inhibition [20]
1 | FC(F)(F)c1cccc(Nc2nccc(-c3cnn4nc(-c5ccccc5)ccc34)n2)c1 | -0.33% | 0.37% | 3.54% | -0.78% | 3.9% | -1.01% | 5.95% | -2.57% | 6.07% | 0.08% | 3.33% | 2.71% | 8.1% | 1.82% | 10.2% | 3.86% | 5.68% | 0.58% | 2.4% | 2.1%
2 | CN(C)CCOc1ccc(-c2cc(-c3ccc4c(c3)CCC4=NO)c(-c3ccncc3)o2)cc1 | -2.77% | -0.06% | 1.62% | 0.94% | -0.98% | 0.73% | 3.15% | 0.89% | 1.15% | 0.13% | 0.04% | -1.06% | 1.93% | 0.74% | 7.21% | 16.8% | 62.6% | 2.2% | 5.27% | 0.91%
3 | N#Cc1ccc(Oc2nccc(-c3c(-c4ccc(F)cc4)ncn3C3CCNCC3)n2)cc1 | 0.26% | 2.91% | 4.54% | 2.17% | 3.17% | -0.35% | 1.69% | -3.12% | 8.89% | 3.21% | 4.78% | 3.58% | 5.49% | 0.14% | 3.86% | 6.19% | 8.89% | 0.91% | 4.07% | 3.8%
4 | COc1cc(N2CCN(C(C)C)CC2)ccc1Nc1nc(Nc2ccc(F)cc2C(=O)NC[C@@H](O)CO)c2cc[nH]c2n1 | 1.99% | 3.32% | 5.92% | 3.35% | 4.57% | -1.48% | -0.56% | -4.74% | 82% | -1.18% | -2.23% | -2.39% | 3.15% | -2.54% | -7.09% | 6.3% | 9.7% | 1.34% | 1.33% | 4.24%
5 | Fc1ccc(-c2ncn(C3CCNCC3)c2-c2ccnc(Oc3ccc(Oc4ccccc4)cc3)n2)cc1 | 5.66% | 2.54% | 2.27% | 2.44% | 1.66% | 8.91% | 5.95% | -1.07% | 7.56% | 2.89% | 0.96% | 4.04% | 3.66% | 0.06% | 0.55% | 5.52% | 6.96% | 2.54% | 9.5% | 4.44%
6 | COc1ccc(-c2ccc3c(NC(=O)C4CC4)n[nH]c3n2)cc1 | 2.48% | 1.11% | 5.12% | -0.49% | 5.04% | 2.08% | 2.53% | 0.27% | 8.48% | 1.67% | 9.18% | 3.59% | 5.77% | -5.01% | 8.55% | 4.51% | 8.53% | 1.22% | 0.37% | 5.28%
7 | C/C(Nc1ccc(S(N)(=O)=O)cc1)=C1/C(=O)Nc2ccccc21 | 38.3% | 14.1% | 61.8% | 17.4% | 87.1% | -0.52% | -0.74% | 1.41% | 35.7% | 2.21% | 37.8% | 8.07% | 48% | 7.34% | 85.7% | 0.97% | 9.28% | 1.58% | 17.7% | 44.9%
8 | Clc1ccc(CNc2nccc(-c3cnn4ncccc34)n2)cc1 | 1.03% | 0.46% | 1.45% | 0.37% | 2.98% | 2.07% | 6.82% | -1.15% | 10.5% | 0.34% | 10.8% | -0.06% | 8.64% | 2.6% | 4.42% | 2.66% | 6.27% | 2.75% | 9.93% | 3.91%
9 | C[C@@H](Oc1cc(-n2cnc3ccc(OC4CCN(C)CC4)cc32)sc1C(N)=O)c1ccccc1Cl | 8.12% | 3.68% | 7.84% | 2.56% | 9.09% | 3.26% | 19% | -3.41% | 8.91% | -0.97% | -0.02% | -0.58% | 1.75% | -3.34% | -1.29% | 50.1% | 81.4% | 2.18% | 18.4% | 3.22%
10 | COc1ccc2ncn(-c3cc(O[C@H](C)c4ccccc4Cl)c(C(N)=O)s3)c2c1 | 4.03% | 3.84% | 9.91% | 4.36% | 11% | -5.63% | -1.33% | -5.25% | 9.02% | -1.27% | 0.29% | -0.75% | 1.24% | -3.77% | 1.77% | 20.3% | 59.1% | 1.91% | 11% | 4.38%
11 | CN(C)c1ccc2c(c1)/C(=C/Nc1ccc(S(N)(=O)=O)cc1)C(=O)N2 | 46.2% | 15.4% | 65.2% | 21% | 73.1% | 3.16% | 4.14% | 1.02% | 12.5% | 6.26% | 50.7% | 4.95% | 30.4% | 17.9% | 48% | 3% | 18.1% | 5.66% | 29.9% | 23.9%
12 | COc1cccc(/C=N/Nc2ncnc3c2cnn3-c2cccc(OC)c2)c1 | 4.58% | 2.99% | 5.56% | 1.57% | 2.15% | 3.48% | 2.61% | -3.27% | 9.42% | 2.87% | 3.52% | 2.75% | 5.96% | 0.31% | 3.9% | 5.31% | 6.35% | -0.07% | 2.67% | 7.63%
13 | C[C@@H](Oc1cc(-n2cnc3ccc(OCC4CCN(C)CC4)cc32)sc1C(N)=O)c1ccccc1Cl | 5.94% | 3.02% | 10.1% | 4.35% | 10.4% | 5.54% | 8.91% | -2.69% | 43.2% | 3.84% | 6.43% | 4.49% | 5.33% | -0.3% | 3% | 63.3% | 86.9% | 2.59% | 13.9% | 4.27%
